HPGD inh: qHTS Assay for Inhibitors of HPGD (15-Hydroxyprostaglandin Dehydrogenase). AID 894, 2007. Potency, µM, usual class: inhibitors. 4.3% of 150,000 active. purified HPGD, NADH fluorescence kinetic, PGE2 substrate. 15-hydroxyprostaglandin dehydrogenase [NAD(+)] (Homo sapiens), P15428; active = well fitted inhibition curve with a large enough effect, not every such curve was filed as active; inconclusive = small, poorly fitted or top-dose-only effect, or another doubt; inactive = no such curve, though single readings can be large or run the other way
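20 nM HPGD preincubated 15 min at room temperature with compound in 50 mM Tris-HCl pH 8, 0.01% Tween 20. Started with 1 mM NAD+ and 30 uM prostaglandin E2; NADH fluorescence (360/450 nm) read 5 times over 30-s intervals, last minus first.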
HttQ103 aggreg: qHTS Multiplex Assay to Identify Dual Action Probes in a Cell Model of Huntington: Aggregate Formation (GFP) | PC12 HttQ103-GFP aggregates, Acumen cytometry, 40 h | Potency, µM (highest dose often 46.1 µM), usual class: inhibitors | 1.1% of 220,000 active | AID 1688, 2009; also: nearly all actives have a fitted effect of over 60% in size
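Steps: seed 1500 PC12 HTTQ103-GFP cells/well; add tebufenozide, 100 nM final; add compound titration; add ATPLite reagent; quantify GFP aggregates by laser scanning cytometry.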
CBFb-RUNX1 inh: qHTS Assay for Compounds Blocking the Interaction Between CBF-beta and RUNX1 for the Treatment of Acute Myeloid Leukemia; Runt-related transcription factor 1 (Homo sapiens) + Core-binding factor subunit beta …; AlphaScreen CBFb-His/RUNX1-biotin binding, biochemical; Potency, µM (highest dose often 59.8 µM), hits mostly inhibitors; 230,000 tested, under 10 active; AID 1477, 2009
Target sequence (Q01196 whole entry, looked up): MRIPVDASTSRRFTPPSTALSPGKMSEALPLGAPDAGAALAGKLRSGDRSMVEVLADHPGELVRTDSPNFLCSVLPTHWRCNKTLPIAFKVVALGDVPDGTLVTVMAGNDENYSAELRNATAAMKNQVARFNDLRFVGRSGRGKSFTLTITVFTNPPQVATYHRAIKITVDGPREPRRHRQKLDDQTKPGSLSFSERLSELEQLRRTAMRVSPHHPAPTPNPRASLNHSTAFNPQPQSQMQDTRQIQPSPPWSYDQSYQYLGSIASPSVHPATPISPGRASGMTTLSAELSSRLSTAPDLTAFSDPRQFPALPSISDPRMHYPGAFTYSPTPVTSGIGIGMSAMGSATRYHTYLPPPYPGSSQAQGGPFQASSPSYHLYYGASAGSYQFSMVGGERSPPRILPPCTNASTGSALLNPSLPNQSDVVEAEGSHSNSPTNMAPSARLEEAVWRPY
Target sequence (Q13951 whole entry, looked up): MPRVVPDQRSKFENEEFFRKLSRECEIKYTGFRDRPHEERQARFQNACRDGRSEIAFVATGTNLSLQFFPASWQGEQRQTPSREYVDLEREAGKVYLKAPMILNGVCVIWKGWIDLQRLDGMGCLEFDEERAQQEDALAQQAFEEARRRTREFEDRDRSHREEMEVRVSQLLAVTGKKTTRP
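AlphaScreen proximity signal reports loss of binding between His-tagged CBF-beta and biotin-labelled RUNX1, each at 30 nM. Proteins are pre-associated for 20 minutes, compounds added for 15 minutes, then beads for 90 minutes, all at ambient temperature.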
KDM4E inh: qHTS Assay for Inhibitors of Human Jumonji Domain Containing 2E (JMJD2E). Lysine-specific demethylase 4E (Homo sapiens), B2RXH2. JMJD2E catalytic domain, FDH-coupled NADH fluorescence (FDH is formaldehyde dehydrogenase). Potency, µM (titrated, usually from 57.1 µM), actives largely listed as inhibitors. 1.6% of 230,000 active. AID 2147, 2009; active = well fitted inhibition curve with a large enough effect, not every such curve was filed as active; inconclusive = small, poorly fitted or top-dose-only effect, or another doubt; inactive = no such curve, though single readings can be large or run the other way; also: nearly all actives have a fitted effect of over 50% in size
HTT cytoprotect: qHTS Multiplex Assay to Identify Dual Action Probes in a Cell Model of Huntington: Cytoprotection (ATP); PC12 HTT-Q103 induced, cytoprotection, ATP luminescence, 40 h; Potency, µM (series often up to 56.4 µM), hits mostly activators; 0.14% of 230,000 active; also: nearly all actives have a fitted effect of over 45% in size
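Readout: ATPlite luminescence (ATP level). Model: stable PC12, inducible Htt exon1 Q103-GFP. Inducer: tebufenozide, 100 nM final. Compounds: dose series. No G418 in medium.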
ALDH1A1 block: qHTS Assay for Inhibitors of Aldehyde Dehydrogenase 1 (ALDH1A1). Aldehyde dehydrogenase 1A1 (Homo sapiens), P00352. 7.3% of 220,000 active. Purified ALDH1A1, NADH fluorescence, propionaldehyde substrate. Potency, µM (doses to about 75.3 µM), usual class: inhibitors; active = well fitted inhibition curve with a large enough effect, not every such curve was filed as active; inconclusive = small, poorly fitted or top-dose-only effect, or another doubt; inactive = no such curve, though single readings can be large or run the other way
Numbers stand for hits; ! = not confirmed by another sample; [ ] = dose if it differs, or a comment. The list is not random: actives were taken first. Their share in the collection is about 9.8%. Unless noted, calls follow the shape of the dose curve; as a rule, active = well fitted curve in the direction sought with a large enough effect; inconclusive = small, poorly fitted or top-dose-only effect, or another doubt; inactive = no such curve, though single readings can be large; an effect the other way counts as inactive or inconclusive.

O=c1[nH]c(S)c(/C=C2\C=Nc3ccccc32)s1 was read as HttQ103 aggreg inactive[9.22 µM], CBFb-RUNX1 inh inconclusive, KDM4E inh inactive, HTT cytoprotect inactive[10 µM] and ALDH1A1 block 25µM.
`CCOC(=O)c1ccc(COC(=O)c2ccc3c(c2)-c2ccccc2C3=O)cc1` gave HPGD inh inactive, HttQ103 aggreg inactive, CBFb-RUNX1 inh inactive, KDM4E inh inactive, HTT cytoprotect inactive and ALDH1A1 block inactive.
For CC1CCOC2(O1)C(=O)N(CN1CCN(c3ccccc3F)CC1)c1ccccc12 (configuration not stated) the results were HPGD inh inactive, HttQ103 aggreg inactive, CBFb-RUNX1 inh inactive, KDM4E inh inactive, HTT cytoprotect inactive and ALDH1A1 block inactive.
`Cc1onc(-c2c(Cl)cccc2Cl)c1C(=O)NC(=S)Nc1sc2c(c1C(N)=O)CCC(C)C2` (configuration not stated) gave HPGD inh inactive, HttQ103 aggreg inactive, CBFb-RUNX1 inh inactive, KDM4E inh inactive, HTT cytoprotect inactive[10 µM] and ALDH1A1 block 19µM.
CCc1ccccc1-n1c(SCC(=O)N2CCCC2)nc2[nH]ncc2c1=O was read as HttQ103 aggreg inactive, CBFb-RUNX1 inh inactive, KDM4E inh inactive, HTT cytoprotect inactive and ALDH1A1 block inconclusive.
CC(=O)c1ccc(NC(=O)Nc2ccc(Br)cc2C)cc1 was read as CBFb-RUNX1 inh inactive, KDM4E inh inactive and ALDH1A1 block inactive.
For O=C(COc1ccccc1)N1CCN(c2ncnc3c2cnn3-c2ccccc2)CC1 the results were HPGD inh inactive, HttQ103 aggreg inconclusive, CBFb-RUNX1 inh inactive, KDM4E inh inactive, HTT cytoprotect inactive[10 µM] and ALDH1A1 block 7.08µM.
CCCCOc1ccc(-c2cc(C(F)(F)F)c(C#N)c(SCC(=O)O)n2)cc1 was read as HttQ103 aggreg inactive, CBFb-RUNX1 inh inactive, KDM4E inh inconclusive, HTT cytoprotect inactive and ALDH1A1 block inconclusive.
Screening COC(=O)CCCC1=CC2=C(c3ccccc3)C(=O)C(C)(OC(=O)C3CCCC3)C(=O)C2=CN1CC(C)C (configuration not stated) returned HPGD inh inactive, HttQ103 aggreg inactive[9.22 µM], CBFb-RUNX1 inh inactive[13.1 µM], KDM4E inh 18µM!, HTT cytoprotect inactive[10 µM] and ALDH1A1 block inconclusive.
For COc1cc(C(=O)N/N=C/C2CC=CCC2)cc(OC)c1OC (configuration not stated) the results were HPGD inh inactive, HttQ103 aggreg inactive, CBFb-RUNX1 inh inactive, KDM4E inh inactive, HTT cytoprotect inactive[10 µM] and ALDH1A1 block 11µM.
Screening COc1ccc2c(=O)c3c(=O)n(Cc4ccco4)c(-c4ccc(C)cc4)nc3oc2c1 returned HPGD inh inactive, HttQ103 aggreg inactive, CBFb-RUNX1 inh inactive, KDM4E inh inactive, HTT cytoprotect inactive and ALDH1A1 block inconclusive.
Screening O=[N+]([O-])c1cc(-c2nnc(Nc3ccccc3)c3ccccc23)ccc1N1CCOCC1 returned HPGD inh 14.1µM, HttQ103 aggreg inactive, CBFb-RUNX1 inh inactive, KDM4E inh inactive, HTT cytoprotect inactive[1.9 µM] and ALDH1A1 block inconclusive.
Screening COc1cccc(C(=O)NN2C(=O)C3C4C=CC(O4)C3C2=O)c1 (configuration not stated) returned HPGD inh inactive, HttQ103 aggreg inactive, CBFb-RUNX1 inh inactive, KDM4E inh inactive, HTT cytoprotect inactive and ALDH1A1 block 14µM.
COc1ccc(N2C(=O)/C(=C/c3cccs3)NC2=S)cc1 was read as HPGD inh 3.5µM, HttQ103 aggreg inactive, CBFb-RUNX1 inh inactive, KDM4E inh inactive, HTT cytoprotect inactive[10 µM] and ALDH1A1 block 3.2µM.
`O=C(c1ccncc1)c1ccc(N2CCN(C3CC(=O)N(Cc4cccs4)C3=O)CC2)cc1` (configuration not stated) gave HttQ103 aggreg inconclusive, CBFb-RUNX1 inh inactive, KDM4E inh inactive, HTT cytoprotect inactive and ALDH1A1 block inconclusive.
Screening COC(=O)c1c(CSc2ccc(Cl)cc2)noc1C(=O)NCc1ccco1 returned HPGD inh 22µM, HttQ103 aggreg inactive, CBFb-RUNX1 inh inactive, KDM4E inh inactive, HTT cytoprotect inactive and ALDH1A1 block inconclusive.
For Cc1cccc(C(=O)N2CCN(c3ccc(C(F)(F)F)cn3)CC2)c1C the results were HPGD inh inactive, HttQ103 aggreg 16µM, CBFb-RUNX1 inh inactive, KDM4E inh inconclusive, HTT cytoprotect inactive and ALDH1A1 block inactive.
For CC(C)NC(=O)C12CC3CC(C1)CC(C(=O)NC(C)C)(C3)C2 the results were HttQ103 aggreg inactive, CBFb-RUNX1 inh inactive, KDM4E inh inactive and ALDH1A1 block inactive.
COc1ccc(C2NC(=O)NC3=C2CCc2ccccc23)cc1 (configuration not stated) was read as HPGD inh inconclusive, HttQ103 aggreg inactive, CBFb-RUNX1 inh inactive, KDM4E inh inconclusive, HTT cytoprotect inactive and ALDH1A1 block inconclusive.
Screening COC(=O)c1c(NC(=O)CN2CCC3(O)CCCCC3C2c2ccc(F)cc2)sc(C)c1C (configuration not stated) returned HPGD inh inactive, HttQ103 aggreg inactive, CBFb-RUNX1 inh inactive, KDM4E inh inconclusive, HTT cytoprotect inactive[10 µM] and ALDH1A1 block 25.1µM.
For Cc1ccsc1C1C2=C(CC(C)(C)CC2=O)Nc2ncnn21 (configuration not stated) the results were HPGD inh inconclusive, HttQ103 aggreg inactive, CBFb-RUNX1 inh inactive, KDM4E inh inactive, HTT cytoprotect inactive and ALDH1A1 block 11.2µM.
For COC(=O)c1ccc(N2C(=O)c3ccc(OC)c(OC)c3C2=O)cc1 the results were HPGD inh inactive, HttQ103 aggreg inactive, CBFb-RUNX1 inh inactive, KDM4E inh inconclusive, HTT cytoprotect inactive[0.074 µM] and ALDH1A1 block inactive.
Cc1c(C(=O)Nc2nc3ccccc3[nH]2)oc2ccc(Br)cc12 was read as HttQ103 aggreg inactive, CBFb-RUNX1 inh inactive, KDM4E inh inconclusive, HTT cytoprotect inactive[10 µM] and ALDH1A1 block inactive.
Screening COC(=O)c1c(C(=O)NCc2ccccc2)ncn1CC(O)COc1ccccc1 (configuration not stated) returned HPGD inh inactive, HttQ103 aggreg inactive, CBFb-RUNX1 inh inactive, KDM4E inh inactive, HTT cytoprotect inactive and ALDH1A1 block 7.94µM.
Screening NC1(C(=O)NC2(C(=O)O)CCCC2)CCCC1 returned HPGD inh inactive, HTT cytoprotect inactive[10 µM] and ALDH1A1 block inactive[13.5 µM].
For O=C(O)C1CC=CCC1C(=O)Nc1cccc(F)c1 (configuration not stated) the results were HPGD inh inactive, HttQ103 aggreg inconclusive, CBFb-RUNX1 inh inactive, KDM4E inh inactive, HTT cytoprotect inactive[1.9 µM] and ALDH1A1 block 28.2µM.
Screening O=c1c(-c2ccc3c(c2)OCCO3)coc2cc(O)cc(O)c12 returned HPGD inh 28µM, HttQ103 aggreg inactive, CBFb-RUNX1 inh inactive, KDM4E inh inconclusive, HTT cytoprotect inactive[1.9 µM] and ALDH1A1 block 16µM.

Compound activity from PubChem.
